The panel holds about 79,000 compounds, 15% with a hit somewhere; the sample as a whole holds those more often. Calls of active or inactive are those of the source. No stated cut-off is given here; in the data, active means growth inhibition above about 70%; inactive means the rest.
What was measured:
[1] = NCI Yeast Anticancer Drug Screen. Data for the rad52 strain (AID 147);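 further: 0% = growth of vehicle-treated control cultures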; settings: S. cerevisiae rad52 mutant growth inhibition, hits give high values
In short: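 Growth of repair-deficient yeast cells was compared between compound-treated and vehicle-treated cultures to give percent inhibition.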

[2] = NCI Yeast Anticancer Drug Screen. Data for the wt1 strain (AID 149);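 further: 0% = growth of vehicle-treated wt1 cultures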; settings: S. cerevisiae wt1 strain (SPY 50644) growth inhibition, hits give high values
In short: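 Compounds are added to wt1 yeast cultures. Growth is then measured. Inhibition is expressed relative to vehicle-treated controls.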

[3] = NCI Yeast Anticancer Drug Screen. Data for the rad50EPP+ strain (AID 151);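 further: 0% = growth of vehicle-treated control cultures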; settings: S. cerevisiae rad50 mutant strain, hits give high values
In short: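 Measured: growth inhibition of rad50EPP+ yeast. Reference: vehicle-treated controls. Screen uses strains with defined genetic alterations in DNA damage repair or cell cycle control.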

[4] = NCI Yeast Anticancer Drug Screen. Data for the mgt1 strain (AID 153); settings: S. cerevisiae mgt1 mutant growth inhibition, hits give high values
In short: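 Compounds were applied to mgt1 mutant yeast, and growth was then compared against vehicle-treated control cultures to give percent inhibition.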

[5] = NCI Yeast Anticancer Drug Screen. Data for the rad50 strain (AID 155);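 further: 0% = growth of vehicle-only cultures of the same strain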; settings: S. cerevisiae rad50 strain growth inhibition, hits give high values
In short: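 Inhibition values express reduced yeast growth in compound-treated cultures relative to vehicle-treated controls.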

[6] = NCI Yeast Anticancer Drug Screen. Data for the mec2-1 strain (AID 157); settings: S. cerevisiae mec2-1 strain, hits give high values
In short: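 Compounds were applied to mec2-1 yeast cells. Their growth was then compared with that of vehicle-treated cultures to give growth inhibition.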

[7] = NCI Yeast Anticancer Drug Screen. Data for the rad14 strain (AID 159);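 further: 0% = growth of vehicle-treated control cultures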; settings: S. cerevisiae rad14 strain growth inhibition, hits give high values
In short: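 A mutant yeast strain defective in DNA damage repair is treated with compound; inhibition of its growth is scored against untreated, vehicle-exposed cultures.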

[8] = NCI Yeast Anticancer Drug Screen. Data for the sgs1 mgt1 strain (AID 161);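 further: 0% = growth of cultures given vehicle only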; settings: S. cerevisiae sgs1 mgt1 strain, hits give high values
In short: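 Compounds are added to genetically altered yeast, and growth is compared with cultures given vehicle alone to give percent inhibition.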

[9] = NCI Yeast Anticancer Drug Screen. Data for the cln2 rad14 strain (AID 165);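 further: 0% = growth equal to vehicle treated cultures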; settings: S. cerevisiae cln2 rad14 strain, hits give high values
In short: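 Strain: cln2 rad14 yeast, altered in cell cycle control and DNA damage repair. Read-out: growth inhibition vs vehicle.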

[10] = NCI Yeast Anticancer Drug Screen. Data for the bub3 strain (AID 167); settings: S. cerevisiae bub3 mutant strain, hits give high values
In short: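 Steps: expose the mutant yeast strain to compound; grow alongside vehicle-treated cultures; measure growth; express inhibition against the vehicle cultures.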

[11] = NCI Yeast Anticancer Drug Screen. Data for the wt2 strain (AID 169);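 further: 0% = growth of vehicle-treated yeast cultures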; settings: S. cerevisiae wt2 strain growth inhibition, hits give high values
In short: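 Growth of compound-treated yeast is measured and expressed as inhibition relative to vehicle-only controls.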

[12] = NCI Yeast Anticancer Drug Screen. Data for the sgs1 strain (AID 173);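 further: 0% = growth of vehicle-only control cultures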; settings: S. cerevisiae sgs1 mutant, hits give high values
In short: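 Strain with an altered DNA repair or cell cycle pathway exposed to compound. Growth then measured. Value = inhibition versus vehicle control.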

[13] = NCI Yeast Anticancer Drug Screen. Data for the mlh1 rad18 strain (AID 175); settings: S. cerevisiae mlh1 rad18 strain growth inhibition, hits give high values
In short: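 A repair-deficient yeast strain is exposed to test compound, and growth is scored relative to vehicle-treated controls.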

[14] = NCI Yeast Anticancer Drug Screen. Data for the rad18 strain (AID 177); settings: S. cerevisiae rad18 mutant growth inhibition, hits give high values
In short: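 DNA-repair-defective yeast; compound treatment; growth inhibition scored against vehicle.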

[15] = NCI Yeast Anticancer Drug Screen. Data for the mlh1 strain (AID 171);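 further: 0% = growth of vehicle-treated control cultures of the same strain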; settings: S. cerevisiae mlh1 strain growth inhibition, hits give high values
In short: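 Test agents were incubated with yeast bearing a defined DNA damage repair or cell cycle control alteration; values are growth inhibition normalised to vehicle-treated cultures.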

[16] = NCI Yeast Anticancer Drug Screen. Data for the CLN2oe strain (AID 163);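 further: 0% = growth of vehicle-only control cultures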; settings: S. cerevisiae CLN2oe strain, hits give high values
In short: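 Cells of an engineered yeast line with disturbed cell-cycle regulation are treated with compound. Inhibition of growth is then calculated relative to the vehicle-treated reference.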

[17] = at 5.0 µM (retest, dose inferred, filed as 0.5)
[18] = at 50.0 µM (retest, dose inferred, filed as 5.0)

Measured: growth inhibition

O=[N+]([O-])c1cc([As](Br)c2ccc(O)c([N+](=O)[O-])c2)ccc1O
inactive: [1]; at 1.2 µM 15% | [1]; at 3.7 µM 57% | [2]; at 1.2 µM 10% | [3]; at 1.2 µM 0% | [3]; at 3.7 µM 3% | [3]; at 11.0 µM 26% | [4]; at 1.2 µM 28% | [5]; at 1.2 µM 28% | [6]; at 1.2 µM 60% | [7]; at 1.2 µM 31% | [7]; at 3.7 µM 69% | [11]; at 1.2 µM 12% | [12]; at 1.2 µM 33% | [14]; at 1.2 µM 26%
active: [1]; at 11.0 µM 99% | [1]; at 33.0 µM 99% | [1]; at 100.0 µM 98% | [2]; at 3.7 µM 70% | [2]; at 11.0 µM 99% | [2]; at 33.0 µM 98% | [2]; at 100.0 µM 98% | [3]; at 33.0 µM 74% | [3]; at 100.0 µM 99% | [4]; at 3.7 µM 88% | [4]; at 11.0 µM 100% | [4]; at 33.0 µM 99% | [4]; at 100.0 µM 99% | [5]; at 3.7 µM 89% | [5]; [17] 99% | [5]; at 11.0 µM 99% | [5]; at 33.0 µM 99% | [5]; [18] 99% | [5]; at 50.0 µM 99.5% | [5]; at 100.0 µM 98% | [6]; at 3.7 µM 93% | [6]; [17] 99% | [6]; at 11.0 µM 99% | [6]; at 33.0 µM 100% | [6]; [18] 99% | [6]; at 50.0 µM 99.8% | [6]; at 100.0 µM 100% | [7]; at 11.0 µM 100% | [7]; at 33.0 µM 100% | [7]; at 100.0 µM 99% | [8]; [17] 99% | [8]; [18] 99% | [8]; at 50.0 µM 99.5% | [9]; [17] 98% | [9]; [18] 99% | [9]; at 50.0 µM 99.5% | [10]; at 1.2 µM 97% | [10]; at 3.7 µM 98% | [10]; [17] 93% | [10]; at 11.0 µM 97% | [10]; at 33.0 µM 98% | [10]; [18] 99% | [10]; at 50.0 µM 99.5% | [10]; at 100.0 µM 99% | [11]; at 3.7 µM 94% | [11]; at 11.0 µM 99% | [11]; at 33.0 µM 99% | [11]; at 100.0 µM 99% | [12]; at 3.7 µM 90% | [12]; at 11.0 µM 99% | [12]; at 33.0 µM 99% | [12]; at 100.0 µM 99% | [13]; [17] 99% | [13]; [18] 99% | [13]; at 50.0 µM 99.8% | [14]; at 3.7 µM 85% | [14]; at 11.0 µM 99% | [14]; at 33.0 µM 99% | [14]; at 100.0 µM 98%

O=C1OC2C(O1)C1(Cl)C(Cl)=C(Cl)C2(Cl)C1(Cl)Cl (stereo unspecified)
inactive: [1]; at 1.2 µM -3% | [1]; at 3.7 µM -2% | [1]; at 11.0 µM -1% | [1]; at 33.0 µM 0% | [1]; at 100.0 µM 1% | [2]; at 1.2 µM -4% | [2]; at 3.7 µM -3% | [2]; at 11.0 µM -3% | [2]; at 33.0 µM -7% | [2]; at 100.0 µM -7% | [3]; at 1.2 µM -1% | [3]; at 3.7 µM 0% | [3]; at 11.0 µM 0% | [3]; at 33.0 µM -3% | [3]; at 100.0 µM -2% | [4]; at 1.2 µM -4% | [4]; at 3.7 µM -3% | [4]; at 11.0 µM -3% | [4]; at 33.0 µM -6% | [4]; at 100.0 µM -3% | [5]; at 1.2 µM -2% | [5]; at 3.7 µM -3% | [5]; [17] 2% | [5]; at 11.0 µM -2% | [5]; at 33.0 µM -3% | [5]; [18] 41% | [5]; at 100.0 µM -1% | [6]; at 1.2 µM -4% | [6]; at 3.7 µM -4% | [6]; [17] 3% | [6]; at 11.0 µM -3% | [6]; at 33.0 µM -3% | [6]; at 100.0 µM -3% | [7]; at 1.2 µM -4% | [7]; at 3.7 µM -6% | [7]; at 11.0 µM -3% | [7]; at 33.0 µM -7% | [7]; at 100.0 µM -1% | [8]; [17] 3% | [9]; [17] 1% | [9]; [18] 61% | [10]; at 1.2 µM -6% | [10]; at 3.7 µM -4% | [10]; [17] 0% | [10]; at 11.0 µM -9% | [10]; at 33.0 µM -10% | [10]; at 100.0 µM -19% | [11]; at 1.2 µM -13% | [11]; at 3.7 µM -5% | [11]; at 11.0 µM -6% | [11]; at 33.0 µM -7% | [11]; at 100.0 µM -7% | [15]; at 1.2 µM -1% | [15]; at 3.7 µM 0% | [15]; at 11.0 µM 2% | [15]; at 33.0 µM 1% | [15]; at 100.0 µM 2% | [12]; at 1.2 µM -1% | [12]; at 3.7 µM 0% | [12]; at 11.0 µM 0% | [12]; at 33.0 µM 0% | [12]; at 100.0 µM 1% | [13]; [17] 7% | [14]; at 1.2 µM -4% | [14]; at 3.7 µM 0% | [14]; at 11.0 µM -1% | [14]; at 33.0 µM -2% | [14]; at 100.0 µM 2%
active: [5]; at 50.0 µM 85.2% | [6]; [18] 90% | [6]; at 50.0 µM 87.8% | [8]; [18] 74% | [8]; at 50.0 µM 87.2% | [9]; at 50.0 µM 78.5% | [10]; [18] 75% | [10]; at 50.0 µM 98% | [13]; [18] 90% | [13]; at 50.0 µM 74.2%

NCCc1ccc(OCc2ccccc2)c(OCc2ccccc2)c1
active: [1]; at 33.0 µM 72% | [1]; at 100.0 µM 92% | [2]; at 33.0 µM 74% | [2]; at 100.0 µM 97% | [3]; at 100.0 µM 83% | [4]; at 33.0 µM 97% | [4]; at 100.0 µM 98% | [5]; at 33.0 µM 90% | [5]; [18] 90% | [5]; at 50.0 µM 91.7% | [5]; at 100.0 µM 96% | [6]; at 33.0 µM 92% | [6]; [18] 96% | [6]; at 50.0 µM 91.5% | [6]; at 100.0 µM 98% | [8]; [18] 97% | [16]; at 100.0 µM 97% | [9]; [18] 82% | [10]; at 33.0 µM 87% | [10]; [18] 92% | [10]; at 100.0 µM 96% | [11]; at 33.0 µM 95% | [11]; at 100.0 µM 97%
inactive: [1]; at 1.2 µM -8% | [1]; at 3.7 µM -5% | [1]; at 11.0 µM -6% | [2]; at 1.2 µM 0% | [2]; at 3.7 µM -6% | [2]; at 11.0 µM -28% | [3]; at 1.2 µM -15% | [3]; at 3.7 µM -9% | [3]; at 11.0 µM -19% | [3]; at 33.0 µM 11% | [4]; at 1.2 µM 2% | [4]; at 3.7 µM 13% | [4]; at 11.0 µM 56% | [5]; at 1.2 µM 16% | [5]; at 3.7 µM 17% | [5]; [17] 43% | [5]; at 11.0 µM 35% | [6]; at 1.2 µM 0% | [6]; at 3.7 µM 3% | [6]; [17] 35% | [6]; at 11.0 µM 8% | [8]; [17] -16% | [16]; at 1.2 µM -1% | [16]; at 3.7 µM 3% | [16]; at 11.0 µM -5% | [16]; at 33.0 µM 41% | [9]; [17] 36% | [10]; at 1.2 µM 12% | [10]; at 3.7 µM 20% | [10]; [17] -17% | [10]; at 11.0 µM 35% | [11]; at 1.2 µM -15% | [11]; at 3.7 µM -12% | [11]; at 11.0 µM 37% | [12]; at 1.2 µM -8% | [12]; at 3.7 µM -5% | [12]; at 11.0 µM 51%

— PubChem BioAssay (NCI)
